Results from PubChem BioAssay AID1318 (The Scripps Research Institute Molecular Screening Center, 2008).
About 160 (13%) of roughly 1,200 compounds were called active. Only a sample is shown. A number with no mark means an inactive call.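 How the source made its calls: active means activation above the solvent-only control well mean plus 3 SD, set per screening run (cut at about 120% in these data); inactive means the rest.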

Assay: enhancement of STAT1-driven transcription – cell-based, NIH 3T3, luciferase luminescence, IFN-gamma, counter-screen for STAT3 activator project (AID 1318);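 further: 100% = IFN-gamma with DMSO median signal so 100% means no change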
Conditions: NIH 3T3 STAT1-luciferase reporter, at 5.7 µM, active compounds read high

SMILES | activation (% of control)
Cn1nc(-c2ccc(Cl)cc2)c2cc(C(=O)NCc3ccco3)sc21 | 94.9%
CCn1c(SCC(=O)N/N=C/C=C/c2ccccc2[N+](=O)[O-])nnc1-c1ccccc1 | 89.9%
Cc1ccc(OCc2nnc(SC3CCc4ccccc4C3=O)n2C)cc1 (stereo not drawn) | 132% (active)
OC(COc1ccc2ccccc2c1)CN1CCOCC1 (stereo not drawn) | 118%
COc1ccccc1-c1nnc(NC(=O)c2ccc3ncsc3c2)o1 | 137% (active)
Cc1ccc(/C=N/NC(=O)COc2ccccc2-c2ccccc2)cc1 | 114%
Oc1cccc2ccc(/C=C/c3ccc(Br)s3)nc12 | 103%
COc1nc(N=C(N)N)nc2c(C)cccc12 | 102%
COc1ccc(NC(=O)ON=C2c3ccccc3-c3ccccc32)cc1 | 107%
Cc1csc2ncc(C(=O)N(Cc3ccccc3)c3ccccn3)c(=O)n12 | 103%
Cc1nc(N=C(N)N)nc2c(C)cccc12 | 104%
COc1ccccc1N1CCN(C(=O)c2cc3c(-c4ccc(Cl)cc4)nn(C)c3s2)CC1 | 93.1%
Cc1ccc(N=Nc2c(C)[nH]n(-c3ccccc3)c2=O)cc1 | 106%
O=C(Cc1c[nH]c2ccccc12)OCCOC(=O)Cc1c[nH]c2ccccc12 | 94.1%
C/C(=N\NC(=O)CNc1cccc2ccccc12)c1ccc(Br)s1 | 92.6%
CCOC(=O)C1CCN(c2ncnc3c2oc2ccc(Br)cc23)CC1 | 92.6%
O=c1[nH]c(CSc2ncc(-c3ccc(F)cc3)n2Cc2ccco2)nc2ccccc12 | 100%
COc1cc(NS(=O)(=O)c2ccc(N/C=C(\C=O)c3nc4cc(Cl)ccc4o3)cc2)nc(OC)n1 | 93.1%
O=C(C1CCN(S(=O)(=O)Cc2ccccc2)CC1)N1CCCc2ccccc21 | 105%
COCCCNc1nc2c(-c3cccc(C(F)(F)F)c3)nnn2c2ccccc12 | 98.4%
Oc1cccc(C2c3[nH]c4ccccc4c3CCN2Cc2cnn(-c3ccccc3)c2)c1 (stereo not drawn) | 93.5%
N#Cc1ccccc1NC(=O)COc1c(Br)cc(Br)c2cccnc12 | 85.6%
CCCS(=O)(=O)Nc1c(C(=O)O)[nH]c2ccccc12 | 94.9%
CCOC(=O)N1CCN(CC(=O)Nc2cc(C)nn2-c2nc3ccccc3s2)CC1 | 101%

SMILES | activation (% of control)
Cc1nc2ccccc2cc1O | 87.9%
COc1cccc(NC(=S)C(C#N)=C2N(C)c3ccccc3N2C)c1 | 103%
COc1ccc(C)cc1NC(=O)c1[nH]c(C)c(C(C)=O)c1C | 100%
COc1cccc(/C=C(/CC(=O)Nc2ccc(N3CCOCC3)cc2)c2nc3ccccc3s2)c1 | 99.9%
CCOc1ccc(C2c3[nH]c4ccccc4c3CCN2Cc2cn(CC)nc2C)cc1 (stereo not drawn) | 112%
COC(=O)c1[nH]c2cccc(C)c2c1NC(=O)CN1CCCc2ccccc21 | 93.5%
COc1ccc([N+](=O)[O-])cc1C1NN=C(c2cccc3ccccc23)S1 (stereo not drawn) | 120%
CSc1nc2sc3c(c2c(=O)[nH]1)CCc1ccccc1-3 | 95.8%
Cc1ccc(Nc2nc(-c3sc(NC(=O)c4ccccc4)nc3C)cs2)cc1 | 105%
CCNCc1cc2cc(C)ccc2[nH]c1=O | 98.7%
Cc1cccc(C(=O)Nc2nnc(Cc3c[nH]c4ccccc34)s2)c1 | 92.4%
c1ccc(-c2cn3c(n2)CCc2ccc4cccnc4c2-3)cc1 | 94.3%
CC(=O)Nc1ccc(NC(=O)COc2ccccc2C(=O)Nc2cccc(Cl)c2Cl)cc1 | 100%
COc1ccccc1-c1nnc(SCC(=O)N2CC(C)CC(C)C2)o1 (stereo not drawn) | 97%
COc1ccc(C2c3[nH]c4ccccc4c3CCN2CCCn2cccn2)cc1C (stereo not drawn) | 95.6%
COc1ccc(/C=N/Nc2ncnc3sc4c(c23)CCCC4)cc1O | 139% (active)
COc1ccccc1C1C2=C(COC2=O)Nc2cc3c(cc21)OCO3 (stereo not drawn) | 116%
Cn1cccc1C(=O)Nc1nccs1 | 104%
O=C1CCCN1CCCNc1ncnc2c1[nH]c1ccccc12 | 82.6%
COC(=O)c1[nH]c2ccccc2c1NS(=O)(=O)c1ccc(OC)cc1OC | 92.3%
C=CCn1c(-c2ccccc2OCC)n[nH]c1=S | 112%
C=CCCC(=O)Nc1nc(C)c(-c2csc(Nc3ccc(Cl)cc3)n2)s1 | 104%
CCSc1nnc(-c2cc3c(s2)-c2ccccc2CC3)o1 | 132% (active)
Cc1ccc(S(=O)(=O)Nc2nc3ccccc3nc2N2CCc3ccccc3C2)cc1 | 105%
